Among the data in PubChem BioAssay (Tox21) are Potency and activity, negative = inhibition values, retold here.

Molecules are shown by their SMILES. Results filed as inconclusive are left out. Entries that show only a call come without a potency. The source made the active and inactive calls. Calls follow the shape of the full dose curve.
Potency is read from the fitted curve at half-maximal effect.

Acetylcholinesterase (Homo sapiens), sequence (P22303 whole entry, looked up): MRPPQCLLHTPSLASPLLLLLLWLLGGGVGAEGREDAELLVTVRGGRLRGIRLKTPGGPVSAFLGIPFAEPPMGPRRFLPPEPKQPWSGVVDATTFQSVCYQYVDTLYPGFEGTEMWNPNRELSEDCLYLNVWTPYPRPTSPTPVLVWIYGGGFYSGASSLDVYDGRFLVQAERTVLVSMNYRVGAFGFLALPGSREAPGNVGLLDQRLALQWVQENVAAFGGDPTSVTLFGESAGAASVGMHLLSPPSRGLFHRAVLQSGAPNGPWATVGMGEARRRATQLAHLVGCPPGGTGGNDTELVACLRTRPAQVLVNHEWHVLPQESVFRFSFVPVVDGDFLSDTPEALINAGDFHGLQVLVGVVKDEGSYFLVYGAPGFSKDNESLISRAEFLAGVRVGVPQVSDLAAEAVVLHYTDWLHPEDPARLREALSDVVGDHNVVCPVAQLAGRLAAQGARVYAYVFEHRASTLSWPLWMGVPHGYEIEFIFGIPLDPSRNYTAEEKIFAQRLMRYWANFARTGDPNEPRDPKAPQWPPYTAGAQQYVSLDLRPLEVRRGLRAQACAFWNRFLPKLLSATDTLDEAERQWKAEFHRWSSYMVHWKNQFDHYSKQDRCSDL

For the experiment, the target named is Acetylcholinesterase (Homo sapiens) (UniProt P22303). The experiment is described as follows: Acetylcholinesterase (AChE) small molecule antagonists: colormetric cell-based qHTS assay (AID 1347395). Also: nearly all actives have a fitted effect of over 30% in size. The settings on record: SH-SY5Y cells AChE activity, colorimetric (Ellman); series mostly up to 115 µM. The source says:
National Center for Advancing Translational Sciences [NCATS]
Division of Preclinical Innovation [DPI]
U.S. Environmental Protection Agency [EPA]
National Institutes of Environmental Health Sciences [NIEHS]
National Toxicology Program [NTP]
U.S. Food and Drug Administration [FDA]
Acetylcholinesterase (AChE) is the primary cholinesterase in the body that hydrolyzes a key neurotransmitter, acetylcholine. Inhibition of AChE activity can lead to neurotoxicity. The known inhibitors include organophosphorous pesticides (OP), chemical warfare agents, drugs, and various phytochemicals.
A homogenous cell-based assay using the Amplite Colormetric acetylcholinesterase assay kit (AAT Bioquest, Sunnyvale, CA) was used to evaluate the chemicals in the Tox21 10K library that inhibit AChE activity. The assay uses 5, 5-dithiobis-(2-nitrobenzoic acid) (DTNB) to quantify the thiocholine produced from the hydrolysis of acetylthiocholine by AChE from the SH-SY5Y cells.
Tox21 Assay Protocol Summary:
For the cell-based AChE assay, 2,000 SH-SY5Y cells in 4 uL/well were dispensed into black, clear-bottom 1536-well plates using a Multidrop Combi dispenser (Thermo Scientific, MA). The assay plates were incubated overnight at 37 C to allow cells to attach to the wells, followed by the transfer of 23 nL of compound or DMSO (vehicle control) by a Pintool Station (Wako Automation, CA). The plates were incubated for 30 min at 37 C and 5% CO2, followed by the addition of 4 uL of detection cocktail solution (DTNB, acetylthiocholine) into each well using a Flying Reagent Dispenser (Beckman Coulter, CA) and then 90 min incubation at 37 C.
As to `CC(C)(C)C1CCC(O)CC1` (stereo not given), the Potency result is “inactive”. The same measure, in the same setting: to `N#Cc1cc([N+](=O)[O-])ccc1N` belongs “inactive”; to `O=[N+]([O-])c1ccc(O)cc1C(F)(F)F`, “inactive”. On the same count and under the same terms, to `Cc1nc2ccc(Cl)cc2[nH]1` belongs “inactive”; to `C[C@H]1C[C@H]2[C@@H]3CCC4=CC(=O)C=C[C@]4(C)[C@@]3(F)[C@@H](O)C[C@]2(C)[C@@]1(O)C(=O)COP(=O)(O)O`, “inactive”; to `Cn1c(=O)[nH]c2ncn(C)c2c1=O`, “inactive”.

Turning to `Cc1ccc(C(C)C)cc1`, the Potency entry was “inactive”.

For the molecule `CC(=O)CC(=O)Nc1ccccc1C`, the Potency result is “inactive”. On the same count and under the same terms, to `COc1cccc2sc(N)nc12` belongs “inactive”; to `Cc1cc(C)c(S(=O)(=O)O)cc1N=Nc1cc(S(=O)(=O)O)c2ccccc2c1O`, “inactive”; to `O=C(O)/C=C/C(=O)O`, “inactive”. Same read-out and setting: under `C=CC(C)CCC=C(C)C` (stereo not given) stands “inactive”; under `CCc1cc(Cc2cc(CC)cc(C(C)(C)C)c2O)c(O)c(C(C)(C)C)c1`, “inactive”; under `CN(C)Cc1ccccc1`, “inactive”. The same measure, in the same setting: under `CC1(C)Oc2ccc(C#N)cc2[C@@H](N2CCCC2=O)[C@@H]1O` stands “inactive”; under `CCOC(=O)C(C)C(C)=O` (stereo not given), “inactive”.

As for `CCCCCCCCCCOc1cc2c(=O)c(C(=O)OCC)c[nH]c2cc1OCC`, the activity, negative = inhibition is 1.43% [at 10.5 µM] (inactive). Consider `O=C1c2ccccc2C(=O)C1c1ccc2cc(S(=O)(=O)O)cc(S(=O)(=O)O)c2n1`, for which the Potency entry was “inactive”.

Consider `CO/N=C(/C(=O)N[C@@H]1C(=O)N2C(C(=O)[O-])=C(C[n+]3ccn4ncccc43)CS[C@H]12)c1nsc(N)n1`, for which the Potency result was “inactive”. In the case of `CC(=O)OCc1ccccc1`, the Potency result is “inactive”. Still for that read-out and setting: to `CC(=O)OC/C=C(C)/C=C/C=C(C)/C=C/C1=C(C)CCCC1(C)C` belongs “inactive”; to `COC(=O)/C=C(\C)CCC=C(C)C`, “inactive”. The same measure, in the same setting: to `O=C(Nc1ccccc1)Nc1ccccc1` belongs “inactive”.

As to `CC(=O)OCCOCCOCCOC(C)=O`, the Potency entry is “inactive”. Still for that read-out and setting: under `COC(C)(C)OC` stands “inactive”.

With `CCN(CC)CCSC(=O)C(c1ccccc1)c1ccccc1`, the Potency result is “inactive”. As to `Cc1cc(C)cc(OCC2CNC(=O)O2)c1` (stereo not given), the Potency result was “inactive”. On the same count and under the same terms, under `c1cnc2c(n1)CCCC2` stands “inactive”; under `CC(COc1ccc(C(C)(C)C)cc1)OS(=O)OCCCl` (stereo not given), “inactive”; under `CC(=O)c1ccc(Cl)c(Cl)c1Cl`, “inactive”. Still for that read-out and setting: to `O=C(O)/C=C\C(=O)O` belongs “inactive”; to `CCc1ccc(C(c2ccc(CC)cc2)C(Cl)Cl)cc1`, “inactive”. As to `C/C=C/c1ccc(OC)c(OC)c1`, the Potency entry is “inactive”. Take `CC(=O)c1c(C)c([N+](=O)[O-])c(C(C)(C)C)c([N+](=O)[O-])c1C`: the Potency was 79.6 µM (active). Same read-out and setting: to `C=CCc1cc(OC)c(O)c(C(=O)NCCO)c1` belongs “inactive”; to `Cc1c(N)cccc1C(F)(F)F`, “inactive”. Same read-out and setting: under `OCc1cccc(Oc2ccccc2)c1` stands “inactive”; under `CCCCCCCCCCCCN1CCCCCC1=O`, “inactive”.

For `COc1ccc(-c2cc(C(F)F)nn2-c2ccc(S(N)(=O)=O)cc2)cc1F`, the Potency entry was “inactive”. Still for that read-out and setting: under `O=C1c2c(O)ccc(Nc3ccc(CCO)cc3)c2C(=O)c2c([N+](=O)[O-])ccc(O)c21` stands 8.94 µM (active).
